± gives the standard deviation of the averaged measurements.
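Further: End-point A600 read in BHI broth at 37 °C with 2% DMSO, inhibition computed as (1 − OD with compound plus ceftriaxone ÷ OD with ceftriaxone only) × 100.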

The test has as its system Listeria monocytogenes 10403S. Description: growth inhibition relative to ceftriaxone-alone control; higher = stronger potentiation of ceftriaxone growth inhibition. Conditions: 10 µM; ceftriaxone 1 ug/ml; 12 h.
On to `CNC(=O)c1ccccc1Nc1nc(Nc2ccc(N3CCOCC3)cc2OC)ncc1Cl`, for which the growth inhibition is -3.4 ± 13%.

`CNC(=O)c1cc(-c2ccc(F)cc2)cc(-c2ccc(S(=O)(=O)N3CCCC3)cc2)c1N`: the growth inhibition was -4.95 ± 15%.

As to `COC(=O)Nc1nc2cc(Oc3ccc(NC(=O)Nc4ccccc4)cc3)ccc2[nH]1`, the growth inhibition amounted to 8.77 ± 1.8%.

`Cc1c(CN2CCN(C(=O)[C@H](C)O)CC2)sc2c(N3CCOCC3)nc(-c3cnc(N)nc3)nc12`: the growth inhibition amounted to 22.8 ± 8.1%.

Take `Cn1cnc2c(F)c(Nc3ccc(Br)cc3Cl)c(C(=O)NOCCO)cc21` [AZD6244 (Selumetinib)]: the growth inhibition is 0.682 ± 22%.

As for `C[S+]([O-])c1ccc(-c2nc(-c3ccc(F)cc3)c(-c3ccncc3)[nH]2)cc1` (stereo unspecified), the growth inhibition was found to be 28.4 ± 26%.

In the case of `COC(=O)Nc1nc2cc(Oc3ccc(NC(=O)Nc4cccc(Br)c4)cc3)ccc2[nH]1`, the growth inhibition is -0.0344 ± 20%.

With `Cc1ccc(C(=O)NC2CCC2)cc1-c1ccc(C(=O)NCC2CC2)cc1`, the growth inhibition was -1.49 ± 1.4%.

Regarding `Oc1c2ccccc2c2c3c(cccc13)N=N2`, the growth inhibition is 10.4 ± 10%.

Take `Cn1cc(C2=C(c3ccc(Cl)cc3Cl)C(=O)NC2=O)c2ccccc21`: the growth inhibition is 19.5 ± 33%.

Take `COc1cccc(-n2ncc3c(N/N=C/c4cccc(F)c4)ncnc32)c1`: the growth inhibition was 6.27 ± 6.8%.

Regarding `CC(C)COC(=O)c1ccc2c(c1)/C(=C/Nc1ccc(S(N)(=O)=O)cc1)C(=O)N2`, the growth inhibition is -6.41 ± 14%.

For the compound `NCc1ccc(-n2c(-c3nonc3N)nc3cnccc32)cc1`, the growth inhibition is -4.5 ± 3.6%.

On to `Cc1cc(C(=O)NOCCO)c(Nc2ccc(I)cc2F)n(C)c1=O`, for which the growth inhibition stood at 13.2 ± 5.6%.

As for `Cc1cccc(Nc2ncc(-c3ccccc3)o2)c1`, the growth inhibition is -0.369 ± 0.46%.

With `NS(=O)(=O)c1ccc(Nc2ncc(-c3ccccc3)o2)cc1`, the growth inhibition worked out at 6.88 ± 6.9%.

(Values after the supplement of paper PMC5641865, “A screen for kinase inhibitors identifies antimicrobial imidazopyridine aminofurazans as specific inhibitors of the Listeria monocytogenes PASTA kinase PrkA” (The Journal of Biological Chemistry, 2017).)
